# Legend:
# [1] = molecular target: Serine/threonine-protein kinase MARK2 (Homo sapiens) (UniProt Q7KZI7); settings: at 1 µM
# [2] = molecular target: PAS domain-containing serine/threonine-protein kinase (Homo sapiens) (UniProt Q96RG2); settings: at 0.1 µM
# [3] = molecular target: PAS domain-containing serine/threonine-protein kinase (Homo sapiens) (UniProt Q96RG2); settings: at 1 µM
# [4] = molecular target: Phosphorylase b kinase gamma catalytic chain, skeletal muscle/heart isoform (Homo sapiens) (UniProt Q16816); settings: at 0.1 µM
# [5] = molecular target: Phosphorylase b kinase gamma catalytic chain, skeletal muscle/heart isoform (Homo sapiens) (UniProt Q16816); settings: at 1 µM
# [6] = molecular target: T1, Phosphorylase b kinase gamma catalytic chain, liver/testis isoform (Homo sapiens) (UniProt P15735); settings: at 0.1 µM
# T1 sequence (whole entry): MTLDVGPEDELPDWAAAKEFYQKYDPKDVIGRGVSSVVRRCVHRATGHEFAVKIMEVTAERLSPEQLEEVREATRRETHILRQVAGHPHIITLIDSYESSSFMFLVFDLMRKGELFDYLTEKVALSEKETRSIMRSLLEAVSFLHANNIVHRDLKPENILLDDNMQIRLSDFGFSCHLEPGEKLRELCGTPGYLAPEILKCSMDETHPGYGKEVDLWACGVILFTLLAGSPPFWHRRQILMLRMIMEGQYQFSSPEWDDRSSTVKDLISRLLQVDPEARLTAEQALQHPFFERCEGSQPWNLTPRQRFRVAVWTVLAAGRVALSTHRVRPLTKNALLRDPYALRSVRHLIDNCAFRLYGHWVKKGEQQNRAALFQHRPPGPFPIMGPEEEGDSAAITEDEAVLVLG
# [7] = molecular target: T1, Phosphorylase b kinase gamma catalytic chain, liver/testis isoform (Homo sapiens); settings: at 1 µM
# [8] = molecular target: Serine/threonine-protein kinase pim-1 (Homo sapiens) (UniProt P11309); settings: at 0.1 µM
# [9] = molecular target: Serine/threonine-protein kinase pim-1 (Homo sapiens) (UniProt P11309); settings: at 1 µM
# [10] = molecular target: Serine/threonine-protein kinase pim-2 (Homo sapiens) (UniProt Q9P1W9); settings: at 0.1 µM
# [11] = molecular target: Serine/threonine-protein kinase pim-2 (Homo sapiens) (UniProt Q9P1W9); settings: at 1 µM
# [12] = molecular target: Serine/threonine-protein kinase pim-3 (Homo sapiens) (UniProt Q86V86); settings: at 0.1 µM
# [13] = molecular target: Serine/threonine-protein kinase pim-3 (Homo sapiens) (UniProt Q86V86); settings: at 1 µM
# [14] = molecular target: T2, MAP kinase-activated protein kinase 5 (Homo sapiens) (UniProt Q8IW41); settings: at 0.1 µM
# T2 sequence (whole entry): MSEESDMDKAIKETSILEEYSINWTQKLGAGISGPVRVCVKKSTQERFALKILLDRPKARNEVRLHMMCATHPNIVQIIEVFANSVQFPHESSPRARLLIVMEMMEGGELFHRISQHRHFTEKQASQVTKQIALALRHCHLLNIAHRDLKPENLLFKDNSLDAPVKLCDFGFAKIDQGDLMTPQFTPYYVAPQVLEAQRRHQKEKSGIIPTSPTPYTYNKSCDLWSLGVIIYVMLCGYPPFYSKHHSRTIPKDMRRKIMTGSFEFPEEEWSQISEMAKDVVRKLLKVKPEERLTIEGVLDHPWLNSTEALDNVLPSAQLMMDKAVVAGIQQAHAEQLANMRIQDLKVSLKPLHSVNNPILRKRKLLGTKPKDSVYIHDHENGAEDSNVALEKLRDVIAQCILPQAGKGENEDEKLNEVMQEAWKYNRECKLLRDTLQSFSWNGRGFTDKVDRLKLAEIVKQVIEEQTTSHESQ
# [15] = molecular target: T2, MAP kinase-activated protein kinase 5 (Homo sapiens); settings: at 1 µM
# [16] = molecular target: Serine/threonine-protein kinase SIK1 (Homo sapiens) (UniProt P57059); settings: at 0.1 µM
# [17] = molecular target: Serine/threonine-protein kinase SIK1 (Homo sapiens) (UniProt P57059); settings: at 1 µM
# [18] = molecular target: Serine/threonine-protein kinase SIK2 (Homo sapiens) (UniProt Q9H0K1); settings: at 0.1 µM
# [19] = molecular target: Serine/threonine-protein kinase SIK2 (Homo sapiens) (UniProt Q9H0K1); settings: at 1 µM
# [20] = molecular target: T3, Serine/threonine-protein kinase TBK1 (Homo sapiens) (UniProt Q9UHD2); settings: at 0.1 µM;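 further: values are the mean TBK1 inhibition, taken from the GSK PKIS screening data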
# T3 sequence (whole entry): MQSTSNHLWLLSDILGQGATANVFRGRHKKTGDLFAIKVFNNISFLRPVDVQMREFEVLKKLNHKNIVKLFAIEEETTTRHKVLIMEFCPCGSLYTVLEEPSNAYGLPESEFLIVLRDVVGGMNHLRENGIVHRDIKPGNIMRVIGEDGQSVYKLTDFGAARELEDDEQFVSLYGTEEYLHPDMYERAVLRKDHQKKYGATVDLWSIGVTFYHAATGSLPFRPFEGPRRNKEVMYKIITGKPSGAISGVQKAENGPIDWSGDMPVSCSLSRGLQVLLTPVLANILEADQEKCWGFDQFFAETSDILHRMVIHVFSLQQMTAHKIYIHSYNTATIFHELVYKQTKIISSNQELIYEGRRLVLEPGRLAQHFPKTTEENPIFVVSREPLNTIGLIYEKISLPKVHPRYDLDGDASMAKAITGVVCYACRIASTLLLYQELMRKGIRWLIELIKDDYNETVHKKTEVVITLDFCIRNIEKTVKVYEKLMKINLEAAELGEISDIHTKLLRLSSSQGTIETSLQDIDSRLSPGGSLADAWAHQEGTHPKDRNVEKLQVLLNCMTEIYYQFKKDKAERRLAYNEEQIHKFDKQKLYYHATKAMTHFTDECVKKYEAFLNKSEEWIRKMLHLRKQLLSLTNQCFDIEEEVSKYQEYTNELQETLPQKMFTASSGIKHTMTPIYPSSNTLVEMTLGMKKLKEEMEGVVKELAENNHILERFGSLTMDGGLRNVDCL
# PAS domain-containing serine/threonine-protein kinase (Homo sapiens), sequence (Q96RG2 whole entry, the tested form may be a part, canonical isoform): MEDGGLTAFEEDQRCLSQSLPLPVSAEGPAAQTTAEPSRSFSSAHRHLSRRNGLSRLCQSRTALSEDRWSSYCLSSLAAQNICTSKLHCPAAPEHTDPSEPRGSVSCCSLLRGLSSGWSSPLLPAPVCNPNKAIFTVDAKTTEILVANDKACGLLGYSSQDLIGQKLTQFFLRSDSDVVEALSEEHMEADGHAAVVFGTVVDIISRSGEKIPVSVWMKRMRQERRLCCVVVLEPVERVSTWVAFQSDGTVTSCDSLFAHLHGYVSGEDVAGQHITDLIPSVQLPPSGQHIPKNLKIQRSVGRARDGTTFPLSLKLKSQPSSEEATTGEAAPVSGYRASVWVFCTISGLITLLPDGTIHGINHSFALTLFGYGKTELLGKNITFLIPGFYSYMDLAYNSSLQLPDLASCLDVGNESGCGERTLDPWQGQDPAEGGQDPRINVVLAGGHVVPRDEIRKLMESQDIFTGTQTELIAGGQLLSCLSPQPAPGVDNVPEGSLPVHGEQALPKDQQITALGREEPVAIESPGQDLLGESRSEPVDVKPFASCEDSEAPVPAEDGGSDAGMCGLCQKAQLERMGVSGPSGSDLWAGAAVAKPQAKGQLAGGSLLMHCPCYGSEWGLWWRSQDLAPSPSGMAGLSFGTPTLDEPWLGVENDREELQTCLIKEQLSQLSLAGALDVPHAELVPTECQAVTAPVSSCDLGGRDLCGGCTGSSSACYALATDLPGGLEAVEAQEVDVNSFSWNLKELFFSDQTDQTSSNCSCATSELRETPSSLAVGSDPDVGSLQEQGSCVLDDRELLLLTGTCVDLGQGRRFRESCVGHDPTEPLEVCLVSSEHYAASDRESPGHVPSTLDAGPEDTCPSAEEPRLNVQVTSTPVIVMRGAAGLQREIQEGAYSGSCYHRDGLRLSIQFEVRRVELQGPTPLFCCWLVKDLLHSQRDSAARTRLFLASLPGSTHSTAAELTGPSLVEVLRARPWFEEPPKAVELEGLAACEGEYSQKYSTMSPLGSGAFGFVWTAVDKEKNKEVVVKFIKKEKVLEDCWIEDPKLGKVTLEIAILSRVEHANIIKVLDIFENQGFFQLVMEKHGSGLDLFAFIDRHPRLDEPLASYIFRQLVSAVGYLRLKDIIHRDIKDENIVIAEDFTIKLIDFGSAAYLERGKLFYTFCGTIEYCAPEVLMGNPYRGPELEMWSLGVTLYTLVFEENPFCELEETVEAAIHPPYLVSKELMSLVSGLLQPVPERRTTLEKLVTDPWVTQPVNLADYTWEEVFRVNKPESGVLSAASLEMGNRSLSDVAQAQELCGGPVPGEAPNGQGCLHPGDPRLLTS
# Serine/threonine-protein kinase pim-1 (Homo sapiens), sequence (P11309 whole entry, looked up): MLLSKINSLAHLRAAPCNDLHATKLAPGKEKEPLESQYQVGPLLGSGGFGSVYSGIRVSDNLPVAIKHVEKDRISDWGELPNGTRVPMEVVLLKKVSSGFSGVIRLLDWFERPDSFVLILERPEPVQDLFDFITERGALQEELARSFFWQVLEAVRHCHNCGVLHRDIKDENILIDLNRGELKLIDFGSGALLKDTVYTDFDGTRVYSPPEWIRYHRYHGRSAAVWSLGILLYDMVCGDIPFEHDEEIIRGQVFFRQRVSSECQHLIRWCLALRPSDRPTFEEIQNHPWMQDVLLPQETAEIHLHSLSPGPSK
# Serine/threonine-protein kinase SIK2 (Homo sapiens), sequence (Q9H0K1 whole entry, looked up): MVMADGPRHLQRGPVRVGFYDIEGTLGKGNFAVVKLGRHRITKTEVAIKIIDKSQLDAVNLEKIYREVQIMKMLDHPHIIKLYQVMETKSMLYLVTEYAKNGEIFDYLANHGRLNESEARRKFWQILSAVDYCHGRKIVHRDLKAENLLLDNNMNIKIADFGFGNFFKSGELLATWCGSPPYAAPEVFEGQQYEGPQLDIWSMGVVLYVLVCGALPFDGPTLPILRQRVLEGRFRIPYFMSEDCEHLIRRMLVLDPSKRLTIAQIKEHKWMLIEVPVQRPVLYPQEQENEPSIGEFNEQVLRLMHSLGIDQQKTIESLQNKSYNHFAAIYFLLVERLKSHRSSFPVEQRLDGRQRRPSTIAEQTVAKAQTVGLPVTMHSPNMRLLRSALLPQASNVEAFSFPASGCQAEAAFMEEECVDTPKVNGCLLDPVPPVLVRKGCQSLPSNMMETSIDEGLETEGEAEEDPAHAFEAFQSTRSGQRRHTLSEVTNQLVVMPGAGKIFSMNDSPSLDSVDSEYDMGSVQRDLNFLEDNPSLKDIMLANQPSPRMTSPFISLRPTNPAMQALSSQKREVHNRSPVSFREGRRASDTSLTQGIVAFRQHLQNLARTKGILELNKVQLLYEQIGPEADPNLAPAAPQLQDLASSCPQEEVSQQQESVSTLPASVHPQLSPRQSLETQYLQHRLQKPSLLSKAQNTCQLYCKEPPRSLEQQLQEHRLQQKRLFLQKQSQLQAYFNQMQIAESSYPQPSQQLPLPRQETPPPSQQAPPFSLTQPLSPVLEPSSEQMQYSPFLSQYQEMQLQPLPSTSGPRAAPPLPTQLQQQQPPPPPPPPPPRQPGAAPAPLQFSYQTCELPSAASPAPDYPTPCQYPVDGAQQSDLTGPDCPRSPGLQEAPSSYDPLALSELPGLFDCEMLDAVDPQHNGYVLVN
# Serine/threonine-protein kinase MARK2 (Homo sapiens), sequence (Q7KZI7 whole entry, the tested form may be a part): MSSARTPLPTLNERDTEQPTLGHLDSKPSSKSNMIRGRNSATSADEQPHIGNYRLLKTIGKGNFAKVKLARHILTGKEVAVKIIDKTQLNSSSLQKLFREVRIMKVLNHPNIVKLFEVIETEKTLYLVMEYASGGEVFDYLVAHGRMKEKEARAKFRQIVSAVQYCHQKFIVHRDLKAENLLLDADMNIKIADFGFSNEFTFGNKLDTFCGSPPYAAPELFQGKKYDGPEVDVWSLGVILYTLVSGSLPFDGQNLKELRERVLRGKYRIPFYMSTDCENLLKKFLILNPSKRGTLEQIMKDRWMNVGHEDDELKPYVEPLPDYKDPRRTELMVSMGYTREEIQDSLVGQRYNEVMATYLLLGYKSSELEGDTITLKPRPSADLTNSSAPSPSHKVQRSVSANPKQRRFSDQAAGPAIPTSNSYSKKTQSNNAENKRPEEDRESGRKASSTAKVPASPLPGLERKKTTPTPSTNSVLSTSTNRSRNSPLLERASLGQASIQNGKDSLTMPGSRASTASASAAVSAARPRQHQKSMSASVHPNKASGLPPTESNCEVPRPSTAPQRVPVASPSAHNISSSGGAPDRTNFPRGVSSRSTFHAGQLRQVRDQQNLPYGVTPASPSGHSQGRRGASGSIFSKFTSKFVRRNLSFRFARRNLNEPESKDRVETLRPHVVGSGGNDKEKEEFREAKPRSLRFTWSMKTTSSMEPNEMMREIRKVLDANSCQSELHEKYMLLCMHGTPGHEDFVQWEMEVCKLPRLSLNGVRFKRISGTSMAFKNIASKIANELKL
# Serine/threonine-protein kinase pim-2 (Homo sapiens), sequence (Q9P1W9 whole entry, looked up): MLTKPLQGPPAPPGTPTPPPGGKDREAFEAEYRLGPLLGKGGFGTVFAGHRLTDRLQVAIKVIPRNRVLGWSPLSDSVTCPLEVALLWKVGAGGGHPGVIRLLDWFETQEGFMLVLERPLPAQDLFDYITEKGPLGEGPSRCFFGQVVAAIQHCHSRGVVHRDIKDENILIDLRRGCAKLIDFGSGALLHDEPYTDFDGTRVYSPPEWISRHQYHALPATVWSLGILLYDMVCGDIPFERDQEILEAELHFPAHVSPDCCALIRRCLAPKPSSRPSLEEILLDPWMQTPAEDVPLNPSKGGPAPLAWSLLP
# Serine/threonine-protein kinase SIK1 (Homo sapiens), sequence (P57059 whole entry): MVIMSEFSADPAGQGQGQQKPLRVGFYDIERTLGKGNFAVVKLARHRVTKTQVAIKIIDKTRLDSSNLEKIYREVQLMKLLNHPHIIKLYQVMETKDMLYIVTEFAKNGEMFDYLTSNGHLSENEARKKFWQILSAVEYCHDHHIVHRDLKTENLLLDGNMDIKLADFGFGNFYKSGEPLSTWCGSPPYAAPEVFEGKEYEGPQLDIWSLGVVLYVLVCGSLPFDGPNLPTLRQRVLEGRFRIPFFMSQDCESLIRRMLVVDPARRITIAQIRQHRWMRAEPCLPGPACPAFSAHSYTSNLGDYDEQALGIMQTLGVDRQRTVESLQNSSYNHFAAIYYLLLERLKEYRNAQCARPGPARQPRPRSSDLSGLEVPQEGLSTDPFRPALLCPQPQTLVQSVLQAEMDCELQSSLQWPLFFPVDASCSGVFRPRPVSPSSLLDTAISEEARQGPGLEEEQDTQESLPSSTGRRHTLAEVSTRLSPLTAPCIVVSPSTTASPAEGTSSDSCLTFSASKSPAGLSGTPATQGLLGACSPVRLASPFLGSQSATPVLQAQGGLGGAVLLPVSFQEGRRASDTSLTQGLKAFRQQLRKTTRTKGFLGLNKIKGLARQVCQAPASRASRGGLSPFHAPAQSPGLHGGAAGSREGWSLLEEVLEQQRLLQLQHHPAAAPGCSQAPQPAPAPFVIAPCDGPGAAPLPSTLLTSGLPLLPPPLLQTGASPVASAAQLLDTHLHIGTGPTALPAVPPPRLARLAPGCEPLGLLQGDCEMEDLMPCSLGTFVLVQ
smiles,measurement,setting,value
Cc1ccc(C(=O)NC2CCC2)cc1-c1ccc(C(=O)NCC2CC2)cc1,inhibition,[1],0.79%
same,inhibition,[2],0.3%
same,inhibition,[3],-1.21%
same,inhibition,[4],2.32%
same,inhibition,[5],2.85%
same,inhibition,[6],3.61%
same,inhibition,[7],2%
same,inhibition,[8],0.78%
same,inhibition,[9],1.55%
same,inhibition,[10],-0.51%
same,inhibition,[11],-0.13%
same,inhibition,[12],-0.5%
same,inhibition,[13],0.14%
same,inhibition,[14],0.63%
same,inhibition,[15],-0.21%
same,inhibition,[16],6.34%
same,inhibition,[17],3.12%
same,inhibition,[18],1.33%
same,inhibition,[19],0.45%
same,inhibition,[20],1.61%
C[C@@H](Oc1cc(-n2cnc3ccc(OC4CCN(C)CC4)cc32)sc1C(N)=O)c1ccccc1Cl,inhibition,[1],9.93%
same,inhibition,[2],-0.56%
same,inhibition,[3],0.38%
same,inhibition,[4],2.08%
same,inhibition,[5],5.16%
same,inhibition,[6],5.55%
same,inhibition,[7],4.86%
same,inhibition,[8],16.1%
same,inhibition,[9],65.3%
same,inhibition,[10],-4.35%
same,inhibition,[11],-3.56%
same,inhibition,[12],8.14%
same,inhibition,[13],45%
same,inhibition,[14],1.31%
same,inhibition,[15],1.54%
same,inhibition,[16],3.1%
same,inhibition,[17],19.3%
same,inhibition,[18],6.72%
same,inhibition,[19],14%
same,inhibition,[20],4.61%
COc1ccc(-c2ccc3c(NC(=O)C4CC4)n[nH]c3n2)cc1,inhibition,[1],-0.61%
same,inhibition,[2],0.2%
same,inhibition,[3],2.17%
same,inhibition,[4],5.12%
same,inhibition,[5],7.79%
same,inhibition,[6],0.93%
same,inhibition,[7],5.44%
same,inhibition,[8],-0.29%
same,inhibition,[9],-0.78%
same,inhibition,[10],-0.37%
same,inhibition,[11],0.38%
same,inhibition,[12],0.42%
same,inhibition,[13],0.61%
same,inhibition,[14],1.05%
same,inhibition,[15],2.54%
same,inhibition,[16],-0.67%
same,inhibition,[17],4.73%
same,inhibition,[18],2.86%
same,inhibition,[19],6.15%
same,inhibition,[20],2.33%
O=C(Nc1n[nH]c2cc(-c3ccccc3)ccc12)C1CC1,inhibition,[1],3.6%
same,inhibition,[2],0.21%
same,inhibition,[3],-1.15%
same,inhibition,[4],8.27%
same,inhibition,[5],7.18%
same,inhibition,[6],5.27%
same,inhibition,[7],4.5%
same,inhibition,[8],1.3%
same,inhibition,[9],0.46%
same,inhibition,[10],0.26%
same,inhibition,[11],0.64%
same,inhibition,[12],-2.16%
same,inhibition,[13],-2.34%
same,inhibition,[14],1.27%
same,inhibition,[15],0.86%
same,inhibition,[16],5.14%
same,inhibition,[17],9.28%
same,inhibition,[18],5.24%
same,inhibition,[19],12.8%
same,inhibition,[20],1.84%
CCS(=O)(=O)c1ccc(OC)c(Nc2ncc(-c3ccccc3Cl)o2)c1,inhibition,[1],-0.17%
same,inhibition,[2],1.42%
same,inhibition,[3],0.93%
same,inhibition,[4],1.33%
same,inhibition,[5],1.36%
same,inhibition,[6],1.67%
same,inhibition,[7],0.7%
same,inhibition,[8],-0.02%
same,inhibition,[9],1.67%
same,inhibition,[10],-0.56%
same,inhibition,[11],0.67%
same,inhibition,[12],-0.12%
same,inhibition,[13],2.15%
same,inhibition,[14],0.46%
same,inhibition,[15],-0.58%
same,inhibition,[16],2.08%
same,inhibition,[17],0.14%
same,inhibition,[18],1.64%
same,inhibition,[19],3.21%
same,inhibition,[20],1.3%
CN(c1ccc(NC(=O)Nc2c(Cl)cccc2Cl)cc1)c1ccnc(Nc2cccc(CS(C)(=O)=O)c2)n1,inhibition,[1],2.99%
same,inhibition,[2],0.68%
same,inhibition,[3],2.77%
same,inhibition,[4],2.51%
same,inhibition,[5],8.06%
same,inhibition,[6],2.8%
same,inhibition,[7],6.5%
same,inhibition,[8],-0.26%
same,inhibition,[9],0.34%
same,inhibition,[10],0.03%
same,inhibition,[11],0.1%
same,inhibition,[12],1.1%
same,inhibition,[13],3.85%
same,inhibition,[14],1.58%
same,inhibition,[15],1.46%
same,inhibition,[16],5.71%
same,inhibition,[17],13.3%
same,inhibition,[18],9.6%
same,inhibition,[19],10.2%
same,inhibition,[20],3.74%
CN(C)CCOc1ccc(-c2cc(-c3ccc4c(c3)CCC4=NO)c(-c3ccncc3)o2)cc1,inhibition,[1],0.33%
same,inhibition,[2],1.53%
same,inhibition,[3],1.21%
same,inhibition,[4],1.83%
same,inhibition,[5],5.45%
same,inhibition,[6],-1.99%
same,inhibition,[7],-1.19%
same,inhibition,[8],0.55%
same,inhibition,[9],0.18%
same,inhibition,[10],-0.09%
same,inhibition,[11],0.08%
same,inhibition,[12],1.08%
same,inhibition,[13],0.13%
same,inhibition,[14],-0.29%
same,inhibition,[15],-0.04%
same,inhibition,[16],0.11%
same,inhibition,[17],6.09%
same,inhibition,[18],-4.64%
same,inhibition,[19],-1.24%
same,inhibition,[20],-2.4%

# From ChEMBL document CHEMBL1961873, “Compounds: GSK PKIS; Assays: Nanosyn kinase panel” (2012)
